Test systems include HCT-15 colon; HT29 colon; SNB-75 CNS; SNB-19 CNS; PC-3 prostate; SK-MEL-5 melanoma; UACC-62 melanoma; LOX IMVI melanoma; SK-MEL-28 melanoma; U251 CNS.
Common to all, as to test: NCI-60 one-dose screen, 48 h (100 = growth as untreated, 0 = no growth, -100 = all killed)
Common to all, as to conditions: 10 µM unless noted

This is part of a sample that, as a whole, favours compounds with a hit. Of some 83,000 tested, about 20% had one in any assay.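 Growth was measured after 48 h exposure to one concentration of compound in 96-well plates. Values under 10 count as active.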 Values without a mark were called inactive. Activity calls are given as the source filed them.

Turning to `N#CCCN=Nc1c(O)[nH]c2ccc(F)cc12`, the growth in the assay on HCT-15 colon is 101%; with HT29 colon, 110%; with SNB-75 CNS, 62.7%; with SNB-19 CNS, 101%; in the assay with PC-3 prostate, 95.2%; with SK-MEL-5 melanoma, 99.5%. In addition, the growth is 102% with UACC-62 melanoma, 94.5% in the assay on LOX IMVI melanoma and 107% in the assay with SK-MEL-28 melanoma.

With `C=CC(=O)Nc1cccc(-c2nc(SC)nc(NCCc3ccc(OC)c(OC)c3)c2C#N)c1`, the growth in the assay with HCT-15 colon is 52.3%; in the assay on HT29 colon, 77.5%; with SNB-75 CNS, 37.9%; in the assay with SNB-19 CNS, 71.8%; in the assay on PC-3 prostate, 53.2%; in the assay on SK-MEL-5 melanoma, -29.2% (active). Further, the growth in the assay on UACC-62 melanoma was 48.1%; in the assay with LOX IMVI melanoma, 56.6%; in the assay with SK-MEL-28 melanoma, 72.3%.

With `Cc1cc(NS(=O)(=O)c2ccc(-c3cnc(C4CC4)o3)cc2)ccc1Cl`, the growth in the assay on HCT-15 colon is 17%; with HT29 colon it was -17.1% (active); with SNB-75 CNS, -0.004% (active); in the assay on SNB-19 CNS it was 44.3%; in the assay on PC-3 prostate, 24.7%; with SK-MEL-5 melanoma it was 24.8%. Besides, the growth in the assay on UACC-62 melanoma was 26.4%; in the assay on LOX IMVI melanoma, 46.5%; with SK-MEL-28 melanoma, 50.5%.

As for `C=C(C)[C@@H]1CC[C@]2(C(N)=O)CC[C@]3(C)[C@H](CC[C@@H]4[C@@]5(C)C/C(=C/c6ccco6)C(=O)C(C)(C)[C@@H]5CC[C@]43C)[C@@H]12`, the growth is 86.9% in the assay on HCT-15 colon; 98.5% in the assay with HT29 colon; 89.5% in the assay on SNB-75 CNS; 94.5% in the assay with SNB-19 CNS; 75.7% with PC-3 prostate; 96.5% in the assay with SK-MEL-5 melanoma. The growth in the assay with UACC-62 melanoma was 80.2%; in the assay on LOX IMVI melanoma, 88.4%; in the assay with SK-MEL-28 melanoma, 99.6%.

For the compound `O=S(=O)(Nc1ccc(OC(F)F)cc1)c1ccc(-c2cnc(C3CC3)o2)cc1`, the growth in the assay with HCT-15 colon was 38.4%; with HT29 colon, 55.6%; in the assay with SNB-75 CNS, 42.7%; in the assay with SNB-19 CNS, 75.8%; in the assay on PC-3 prostate, 67.6%; with SK-MEL-5 melanoma, 57.7%. The growth in the assay on UACC-62 melanoma was 44%; with SK-MEL-28 melanoma, 85.3%.

In the case of `N=C(N)c1ccc(-c2ccc(-c3ccc4ccccc4c3)s2)s1`, the growth with HCT-15 colon is -82.4% (active); in the assay on HT29 colon it was -60.5% (active); with SNB-75 CNS, 89.3%; in the assay with SNB-19 CNS, -40.4% (active); in the assay with PC-3 prostate, 71.9%; with SK-MEL-5 melanoma, 84.4%. Moreover, the growth with UACC-62 melanoma is -6.73% (active); in the assay on LOX IMVI melanoma it was -56.6% (active); in the assay with SK-MEL-28 melanoma it was 92.8%.

For `COc1ccc(-c2nn(-c3ccc(Cl)cc3)cc2-c2nc3ccccc3[nH]2)cc1`, the growth in the assay with HCT-15 colon is 103%; in the assay with HT29 colon, 84.5%; in the assay on SNB-75 CNS, 76.6%; with U251 CNS, 104%; in the assay with PC-3 prostate, 81.5%; in the assay on UACC-62 melanoma, 75.8%. The growth is 82.1% in the assay with LOX IMVI melanoma and 99.5% in the assay on SK-MEL-28 melanoma.

On to `Cc1nc2c3c(-c4ccccc4)c(-c4ccccc4)oc3ncn2n1`, for which the growth with HCT-15 colon is 101%; in the assay with HT29 colon, 95.8%; in the assay with SNB-75 CNS, 69.9%; in the assay with SNB-19 CNS it was 96.6%; in the assay with PC-3 prostate it was 91.3%; in the assay on SK-MEL-5 melanoma, 96.3%. Also, the results for the growth with UACC-62 melanoma, with LOX IMVI melanoma and in the assay with SK-MEL-28 melanoma were 92.3%, 90.7% and 118%, respectively.

`O=S(=O)(Nc1ccc(NS(=O)(=O)c2ccccc2)c(Cl)c1)c1ccccc1`: the growth was 110% in the assay on HCT-15 colon; 107% in the assay with HT29 colon; 84.9% in the assay with SNB-75 CNS; 105% in the assay on U251 CNS; 88.7% in the assay on PC-3 prostate; 88.8% in the assay with UACC-62 melanoma. Besides, the results for the growth in the assay on LOX IMVI melanoma and in the assay on SK-MEL-28 melanoma were 106% and 107%, respectively.

Regarding `COc1cccc(Nc2nc(SC)nc(-c3cccc([N+](=O)[O-])c3)c2C#N)c1`, the growth in the assay on HCT-15 colon was 79.2%; in the assay on HT29 colon it was 78%; in the assay on SNB-75 CNS, 34%; with SNB-19 CNS, 67.2%; in the assay with PC-3 prostate, 71.2%; with SK-MEL-5 melanoma, 87.2%. Moreover, the growth was 78.5% with UACC-62 melanoma and 76.3% in the assay on SK-MEL-28 melanoma.

Regarding `CSc1nc(-c2cccc(NC(=O)CCl)c2)c(C#N)c(=O)n1C`, the growth was 11% with HCT-15 colon; -33.7% (active) with HT29 colon; 54% with SNB-75 CNS; 86.6% with SNB-19 CNS; 77.5% in the assay on PC-3 prostate; 79.4% with SK-MEL-5 melanoma. Besides, the growth was 60.4% with UACC-62 melanoma, -91.6% (active) in the assay on LOX IMVI melanoma and 87.3% in the assay on SK-MEL-28 melanoma.

Take `Cn1c(O)c(N=NC(=O)c2cc(-c3ccccc3)on2)c2ccccc21`: the growth was 101% in the assay with HCT-15 colon; 105% with HT29 colon; 58.5% in the assay on SNB-75 CNS; 98.2% in the assay with SNB-19 CNS; 103% in the assay with PC-3 prostate; 99.3% in the assay on SK-MEL-5 melanoma. Also, the growth with UACC-62 melanoma was 98.9%; in the assay on LOX IMVI melanoma it was 92.2%; in the assay on SK-MEL-28 melanoma it was 107%.

As for `COc1ccc(-c2nc3ccc(-c4nc5ccc(N6CCN(c7ccccc7)CC6)cc5[nH]4)cc3[nH]2)cc1OC`, the growth in the assay with HCT-15 colon was 15.8%; with HT29 colon it was -91% (active); in the assay with SNB-75 CNS, 45.6%; in the assay with SNB-19 CNS it was -1.62% (active); with PC-3 prostate, -31.5% (active); with SK-MEL-5 melanoma, 43.4%. In addition, the values for the growth in the assay on UACC-62 melanoma, in the assay with LOX IMVI melanoma and with SK-MEL-28 melanoma were 41.6%, -91.8% (active) and -47.5% (active), respectively.

The values are drawn from PubChem BioAssay (NCI).
